CYP2C9 inh – human CYP2C9 inhibition | P11712 | 20% of 96,000 active | CYP2C9 Supersomes, luciferin-H conversion, luminescence | inhibition, % at 5 µM | AID 777;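 active means blocking of liver enzyme CYP2C9 beyond about 50% at 5 µM, limit read from the data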
Target sequence (P11712 whole entry, looked up): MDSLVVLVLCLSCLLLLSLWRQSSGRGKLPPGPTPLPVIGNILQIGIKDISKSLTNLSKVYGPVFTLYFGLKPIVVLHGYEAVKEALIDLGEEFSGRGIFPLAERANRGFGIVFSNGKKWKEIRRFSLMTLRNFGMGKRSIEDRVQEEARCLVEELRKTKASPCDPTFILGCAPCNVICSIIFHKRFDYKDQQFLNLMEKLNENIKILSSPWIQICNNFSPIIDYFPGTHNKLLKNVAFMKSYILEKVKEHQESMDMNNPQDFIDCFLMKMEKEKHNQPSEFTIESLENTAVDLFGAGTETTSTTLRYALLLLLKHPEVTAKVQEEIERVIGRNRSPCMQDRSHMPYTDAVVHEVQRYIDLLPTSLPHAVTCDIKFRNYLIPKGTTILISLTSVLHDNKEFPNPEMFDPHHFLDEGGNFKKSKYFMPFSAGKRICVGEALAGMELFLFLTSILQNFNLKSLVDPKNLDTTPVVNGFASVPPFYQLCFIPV
MRP resist rev – compounds reversing MRP-mediated drug resistance; H69AR cells + 2 uM doxorubicin, CellTiter-Glo, 72 h; 0.04% of 85,000 active; differential viability (reversal), % at 10 µM;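 active means viability drop by adding the cancer drug above about 55%, with treated viability meeting a 40% cutoff, limit read from the data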;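 further: viability without doxorubicin minus viability with 2 µM doxorubicin for each compound; larger differential means the compound sensitizes cells more to doxorubicin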
CYP2C19 act – cytochrome P450 2C19 (human) activation; recombinant CYP2C19, luciferin-H EGE luminescence; hits give high values; 0 = fully inhibited enzyme, 1 = untreated enzyme; AID 1025; P33261; activation factor at 5 µM; 96,000 tested, under 10 active;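 active means activation factor of at least 2 at 5 µM in the primary screen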;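 further: 0 = wells with 2.5 mM tranylcypromine and 1 = vehicle-only wells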
CYP2C9 activ – CYP2C9 (human) activation | P11712 | recombinant CYP2C9, luciferin-H conversion, luminescence; hits give high values; factor 1 = untreated enzyme, 0 = blocked | activation factor at 5 µM | 1.4% of 96,000 active;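 active means activation factor of 2 or more for CYP2C9 at a 5 µM dose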;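 further: 0 = sulfaphenazole-blocked wells and 1 = vehicle-only wells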
CYP2C19 inh – inhibitors of human CYP2C19 | P33261 | 21% of 96,000 active | AID 778 | inhibition, % at 5 µM | CYP2C19 Supersomes, luciferin-H EGE luminescence, 30 min;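 active means CYP2C19 inhibition above a set limit at 5 µM in the primary screen, cut at about 50% in these data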;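 further: plate controls were negative control wells for no effect and 2.5 mM tranylcypromine positive control for full effect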
MRP1 act – activates MRP-1. H69AR cells + doxorubicin, viability rescue, CellTiter-Glo. viability increase, % at 10 µM. 0.61% of 140,000 active;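 active means viability gain under doxorubicin at or above a set limit, the compound median plus 3 SD, cut at about 4.7% in these data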;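 further: MRP-1 overexpressing cells given doxorubicin 25 µM after compound pretreatment; 18-22 h compound pretreatment then 72 h with doxorubicin before readout; 0% = doxorubicin-only wells and 100% = vehicle-treated cells without doxorubicin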
Active calls of the source: *; x = no result given. Rows were chosen to be rich in hits. Some 21% of all compounds tested hit in one or more screens of this group.

SMILES	CYP2C9 inh	MRP resist rev	CYP2C19 act	CYP2C9 activ	CYP2C19 inh	MRP1 act
Clc1ccc(OCc2nnc(-c3ccccc3Br)o2)cc1	14.1	7.1	0	0.9	96.3*	3.3
Cc1ccc(Nc2nc(CSc3nnnn3C)cs2)cc1	-177.1	25.4	0.3	2.8*	70.0*	5.4*
CCCCn1nc(NC(=O)c2cccs2)c2cc3cc(OC)ccc3nc21	64.2*	-8.1	0.8	0.4	16.8	-4.7
O=C(NC1CCCCCC1)C1CCCN(S(=O)(=O)c2cnc[nH]2)C1 (stereo not drawn)	45.2	3.8	0.2	0.5	83.3*	0.5
COc1ccc(/C=N\NC(=O)C2C(=O)NCC2c2ccccc2)cc1O (stereo not drawn)	-2.5	x	1	1	-3.7	-0.7
COC(=O)CN1C(c2ccccc2)=Nc2ccc(Cl)cc2C1c1ccccc1 (stereo not drawn)	20.3	x	0.7	0.8	25.2	-3.7
CCOC(=O)c1cc(-c2cc3ccccc3o2)n[nH]1	22.8	-0.1	0.7	0.8	30.7	-0.9
Cc1ccc(CNC(=O)C23CN(Cc4ccccc4)CC2C(c2cccc([N+](=O)[O-])c2)=NO3)cc1 (stereo not drawn)	60.7*	x	0.1	0.4	88.2*	-0.3
CCCCc1[nH]nc2c1C1(C(=O)N(CC)c3ccccc31)C(C#N)=C(N)O2 (stereo not drawn)	-10.2	-4.1	1	1.1	-2.7	-1.0
CCC(C)NC(=O)C1CCCN(S(=O)(=O)c2ccc(-n3cnnn3)cc2)C1 (stereo not drawn)	13.6	1.1	0.9	0.9	9.0	-1.1
CC(C)C(=O)Nc1nnn(C)n1	-1.1	3.7	1	1	-0.3	-0.6
COc1ccc2c(c1)c(=O)cc(C)n2CC(=O)NCc1ccco1	6.0	-5.6	0.5	0.9	49.9	-2.2
FC(F)(F)c1nnc2ccc(N3CCOCC3)nn12	-18.1	11.3	1.2	1.2	-19.9	-1.4
Cc1cc(C)cc(-n2nnnc2SCC(=O)Nc2nc(-c3ccc(F)cc3)cs2)c1	-124.5	x	0.8	2.2*	23.3	-0.8
COc1ccc2c(C)cc(Sc3nnnn3-c3ccccc3)nc2c1	x	x	x	x	x	-4.7
O=[N+]([O-])c1ccc(O)c(C=Nc2ccc3nc(-c4ccccc4)[nH]c3c2)c1	x	x	x	x	x	-2.4
O=C(NCc1nc2ccccc2[nH]1)c1cccc(S(=O)(=O)N2CCCC2)c1	39.3	11.1	1	0.6	4.4	0.3
CCC1(C)Cc2c(sc3nc4n(c(=O)c23)CCS4)CO1 (stereo not drawn)	51.1*	38.2	0.4	0.5	63.9*	0.2
COC(=O)c1cccc(NC(=O)/C(=C\c2ccccc2)NC(=O)c2ccccc2Cl)c1	21.9	x	1	0.8	-3.9	-3.6
CCOC(=O)Nc1cc(OC)c(OC)cc1Cc1nccc2cc(OC)c(OC)cc12	62.0*	4.5	0.2	0.4	85.0*	-4.1
COc1ccc(CN2CCN(C(=O)c3cc(OC)c(OC)c(OC)c3)CC2)cc1OC	x	7.4	x	x	x	1.6
O=C(CCc1ccccc1)Nc1ccc(NC(=O)c2ccco2)cc1	81.5*	11.5	0.3	0.2	71.1*	-1.8
O=S(=O)(NCC(c1cccnc1)N1CCN(c2ccc(F)cc2)CC1)c1ccccc1 (stereo not drawn)	x	-4.7	x	x	x	x
O=C(CCN1C(=O)S/C(=C\c2ccccc2)C1=O)Nc1ccc(S(=O)(=O)Nc2nccs2)cc1	64.7*	x	0.7	0.4	29.1	1.0
O=C(COc1ccccc1)Nc1nnc(-c2ccc3c(c2)CCCC3)o1	51.9*	-6.5	0.9	0.5	11.9	-1.0
SMILES	CYP2C9 inh	MRP resist rev	CYP2C19 act	CYP2C9 activ	CYP2C19 inh	MRP1 act
CCC(=O)Nc1nc(C)c(-c2csc(Nc3ccc(S(=O)(=O)Nc4cc(C)on4)cc3)n2)s1	33.3	x	1	0.7	-1.6	1.2
CC1CCCC(n2c(=S)[nH]c3ccccc3c2=O)C1C (stereo not drawn)	15.4	-25.1	0.5	0.8	53.8*	-4.9
O=C(CCc1ccc(S(=O)(=O)NCCc2ccccc2)cc1)Nc1ccc2c(c1)OCCO2	x	x	x	x	x	-2.7
CC1CN(c2nc3c(c(=O)n(C)c(=O)n3C)n2Cc2c(F)cccc2Cl)CC(C)O1 (stereo not drawn)	58.6*	-2.3	0.9	0.4	14.2	-4.7
CC(NC(=O)CSc1ncccn1)c1ccccc1 (stereo not drawn)	6.9	x	0.2	0.9	78.2*	-2.6
CC(=O)Nc1ccc(C(=O)Nc2ccc(S(=O)(=O)N3CCCC3)cc2)cc1	-19.9	6.7	1	1.2	2.6	0.9
CCCS(=O)(=O)N1CCCC(C(=O)N2CCC(Cc3ccccc3)CC2)C1 (stereo not drawn)	50.7*	9.9	0.3	0.5	68.8*	-1.2
N#C/C(=C(/O)COC(=O)CSc1ccc(Cl)cc1)c1nc2ccccc2[nH]1	x	x	x	x	x	4.0
COc1ccc(/C=N/NC(=O)c2ccccc2F)cc1CN1CCN(c2ccc(F)cc2)CC1	x	x	x	x	x	-1.8
O=c1[nH]c(/C(=N\O)c2ccccc2)no1	7.8	-7.1	0.8	0.9	23.3	-0.8
CCCOc1ccc(C(=O)Nc2c[nH]c(=O)[nH]c2=O)cc1	x	x	x	x	x	1.2
CCn1c(SCC(=O)NC(C)c2ccccc2)nc2ccccc21 (stereo not drawn)	-35.9	x	0.5	1.4	53.9*	-0.5
O=C(Oc1c(Cl)cc(Cl)c2cccnc12)N1CCOCC1	-10.6	4.1	1	1.1	-0.7	-0.4
COc1ccc(CN2C(=O)c3ccccc3C(/C=N/OCc3ccc(Cl)cc3)C2=O)cc1 (stereo not drawn)	77.7*	x	0.6	0.2	35.1	0.1
CN(C)CCNc1oc(COc2ccc(-c3ccccc3)cc2)nc1C#N	15.6	-27.4	0.8	0.8	22.9	-4.5
CC(Sc1ccc(Cl)cc1)C(=O)NCc1ccc2c(c1)OCO2 (stereo not drawn)	99.5*	0.4	0.2	0	76.2*	-1.6
Cn1c(CNc2ccccc2O)nc2ccccc21	12.6	-4.3	0.3	0.9	69.8*	-1.9
COCCN1Cc2cccc(C(=O)NC3CCCCCC3)c2C1=O	x	12.5	x	x	x	-1.6
O=C(CSc1nnc(-c2ccncc2)n1-c1ccccc1)N1CCN(c2ccc(Cl)cc2)CC1	26.7	1.7	0.8	0.7	15.4	-0.7
Cc1ccc(CNC(=O)C23CN(Cc4ccccc4)CC2C(c2ccc([N+](=O)[O-])cc2)=NO3)o1 (stereo not drawn)	53.8*	x	0.7	0.5	35.0	-3.3
O=C(Cn1cnc2ccccc2c1=O)c1c[nH]c2ccccc12	30.8	2.7	0.5	0.7	53.4*	-1.6
CCn1c(CC(=O)Nc2ccc(C)c(Cl)c2)nnc1SCC(=O)Nc1nc(C)cs1	63.3*	12.6	0.8	0.4	24.2	-3.7
CCN(C(=O)Cn1c(=O)n(Cc2ccccc2)c(=O)c2ccccc21)c1cccc(C)c1	85.6*	1.9	1	0.1	4.7	-1.7
CCN(CC)S(=O)(=O)c1ccc(NC(=O)C2COc3ccccc3O2)cc1 (stereo not drawn)	72.1*	4.2	0.8	0.3	22.6	0.0
CSc1ccc(S(=O)(=O)Nc2ccc(S(=O)(=O)Nc3ccc(C)cc3)cc2)cc1	100.3*	-9.4	0.1	0	94.8*	-1.4
COc1cc(O)oc1C=Nc1ccc(Cl)cc1Cl	18.2	x	0.3	0.8	69.4*	0.3
COc1ccc2c(c1OC)C(=O)N1c3ccccc3C(=O)N(c3ccccc3)C21 (stereo not drawn)	59.3*	-2.1	0.8	0.4	15.5	-1.5
CCN(C(=O)c1ccccc1)c1ccc([N+](=O)[O-])cc1	x	x	x	x	x	-1.8
